Results as given in PubChem BioAssay (NCI).
The panel holds about 83,000 compounds, 20% with a hit somewhere; the sample as a whole holds those more often.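 For each line, cells grew in 96-well plates with the test compound present at a single concentration for 48 hours.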 Unmarked numbers belong to inactive results. Activity calls are given as the source filed them. Rule for the calls: active = growth percent below 10; inactive = the rest.

Test system: HL-60(TB) leukemia
Assay: NCI-60 one-dose screen, 48 h (100 = growth as untreated, 0 = no growth, -100 = all killed)
Conditions: 10 µM unless noted

| Compound | growth |
| --- | --- |
| Clc1nc(Cl)c2c3c(sc2n1)CCCC3 | -14.2% (active) |
| COc1ccc2c(OCc3nnc4ccc(-c5ccccc5)nn34)ccnc2c1 | 106% [2.5 µM] |
| CCOc1ccc(Cc2nccc3cc(OCC)c(OCC)cc23)cc1OCC | 10.5% |
| N#Cc1nnn(-c2ccc(S(N)(=O)=O)cc2)c1NC(=O)CCl | 77.5% |
| O=C(Oc1cccc2cccnc12)c1ccccc1 | 93.7% |
| C=CCC(O)C=C (stereo not given) | 101% |
| O=C(NNC(=O)c1ccc(NC(=O)c2ccccn2)cc1)Nc1ccc2ccccc2c1 | 105% |
| COc1cc2nc(Cl)nc(Nc3cccc(C(=O)/C=C/c4ccccc4)c3)c2cc1OC | 70.1% |
| COc1ccc(C2CC(=O)Nc3c2c(C)nn3-c2nc3ccccc3[nH]2)cc1 (stereo not given) | -17% (active) |
| CCOC(=O)c1cnn(CC(C)O)c1NC(=O)NCc1cccc(F)c1 (stereo not given) | 90.5% |
| COc1ccc2[nH]cc(/C=C3/C(=O)Nc4ccc(F)cc43)c2c1 | 96.6% |
| O=C(O)Cc1ccc2c(c1)Cc1cccnc1O2 | 103% |
| CN(C)c1ccc(/C=N/NC(=O)c2cccc3ccccc23)c(Cl)c1 | -2.75% (active) |
| O=C(S)CNC(=O)c1ccccc1 | 91% |
| CC(C)(C)CC(C)(C)c1ccc(OCCSC(=N)N)cc1 | 22.2% |
| COc1ccc(/C=C/C(=O)Nc2cc(/C=C\c3cc(OC)c(OC)c(OC)c3)cc(OC)c2OC)cc1OC | -38.1% (active) |
| COc1ccc(-c2cc(-c3ccc(Cl)cc3)nc(SCCCC(=O)NO)n2)cc1 | -22.9% (active) |
| CON=C1C[C@]2(C[C@@H]3C[C@@H](C/C=C(\C)C[C@@H](C)/C=C/C=C4\CO[C@@H]5[C@H](O)C(C)=C[C@@H](C(=O)O3)[C@]45O)O2)O[C@H](/C(C)=C/C(C)C)[C@H]1C | -43.6% (active) |
| O=C(Nc1nc2ccccc2s1)c1cc(-c2ccc(F)cc2)n2nc(-c3ccccc3)cc2n1 | 107% |
| O=c1cc(Cl)[nH]c(=O)[nH]1 | 91.7% |
| CC/C=C\C[C@@H]1C/C=C2/C(=O)C=C[C@H]2C/C=C\CCCC(=O)O1 | -26% (active) |
| CC1=CC(C)=Nc2ccc(Cl)cc2N1 | 101% |
| Cc1c(-c2ccc(O)cc2)n(Cc2ccc(OCCN3CCCCCC3)cc2)c2ccc(O)cc12 | 74.6% |
| CCOC(=O)C#Cc1c(C(=O)OCC)nnn1Cc1ccc([N+](=O)[O-])cc1 | 55.4% |
| CN(C)c1ccc2nc3ccc(=[N+](C)C)c([N+](=O)[O-])c-3sc2c1 | 2.66% (active) |
